We go through one sequence from article PMC7862700, “An all-to-all approach to the identification of sequence-specific readers for epigenetic DNA modifications on cytosine”.

Common to all, as to assay: DAPPL (digital affinity profiling via proximity ligation, sequencing); 10 mM Tris-HCl pH 7.5, 50 mM NaCl, 1 mM DTT, 4% glycerol, room temperature, 30 min; GST-TFs on glutathione beads, 16-mer random dsDNA library, 0.1% formaldehyde crosslink after washing; high values mean tight binding
The target of test [1] is T1, FEV (Homo sapiens, UniProt Q99581 1-238).
T1 sequence: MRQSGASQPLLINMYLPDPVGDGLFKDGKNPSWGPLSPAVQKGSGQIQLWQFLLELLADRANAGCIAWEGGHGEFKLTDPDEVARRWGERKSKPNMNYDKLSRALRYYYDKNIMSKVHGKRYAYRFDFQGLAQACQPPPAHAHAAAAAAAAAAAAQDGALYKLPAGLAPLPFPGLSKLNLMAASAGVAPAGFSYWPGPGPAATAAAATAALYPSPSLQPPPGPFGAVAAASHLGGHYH
Particulars: protein: recombinant; tags: N-terminal GST; dsDNA, one strand shown. In short, it runs like this:
(§1)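 Binding signal is given per hexamer as its read frequency for a factor divided by its frequency in the tag-only sample. GST-fused human transcription factors were expressed in yeast, captured on glutathione beads, barcoded with DNA and pooled with that sample, then incubated with 200 nmole of a 16-mer random double-stranded DNA library in Tris/NaCl/DTT/glycerol buffer for 30 min at room temperature. The pools were then washed, crosslinked, proximity-ligated, amplified by PCR and sequenced on an Illumina NextSeq500.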

The target of test [2] is ETV5 (Homo sapiens, UniProt P41161 1-510). Particulars: protein: recombinant; tags: N-terminal GST; dsDNA, one strand shown. In a few lines:
as §1

Test [3] deals with HSF1 (Homo sapiens, UniProt Q00613 1-529). To be noted: protein: recombinant; tags: N-terminal GST; chain copies: 3; dsDNA, one strand shown. In short, it runs like this: as §1
Test [4] concerns the target T2, SPIC (Homo sapiens, UniProt Q8N5J4 1-248).
T2 sequence: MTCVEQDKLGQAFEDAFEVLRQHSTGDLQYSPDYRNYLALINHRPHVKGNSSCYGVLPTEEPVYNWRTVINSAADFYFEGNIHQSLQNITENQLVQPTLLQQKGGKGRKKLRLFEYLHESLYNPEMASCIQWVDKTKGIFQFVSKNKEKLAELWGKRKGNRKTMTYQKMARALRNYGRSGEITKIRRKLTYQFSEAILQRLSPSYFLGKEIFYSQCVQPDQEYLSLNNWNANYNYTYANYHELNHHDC
To be noted: protein: recombinant; tags: N-terminal GST; dsDNA, one strand shown. In short, it runs like this:
as §1

Test [5] concerns the target ELF4 (Homo sapiens, UniProt Q99607 1-663). Particulars: protein: recombinant; tags: N-terminal GST; dsDNA, one strand shown. In a few lines: as §1
In test [6] the target is T3, ELK4 (Homo sapiens, UniProt P28324-2 1-405).
T3 sequence: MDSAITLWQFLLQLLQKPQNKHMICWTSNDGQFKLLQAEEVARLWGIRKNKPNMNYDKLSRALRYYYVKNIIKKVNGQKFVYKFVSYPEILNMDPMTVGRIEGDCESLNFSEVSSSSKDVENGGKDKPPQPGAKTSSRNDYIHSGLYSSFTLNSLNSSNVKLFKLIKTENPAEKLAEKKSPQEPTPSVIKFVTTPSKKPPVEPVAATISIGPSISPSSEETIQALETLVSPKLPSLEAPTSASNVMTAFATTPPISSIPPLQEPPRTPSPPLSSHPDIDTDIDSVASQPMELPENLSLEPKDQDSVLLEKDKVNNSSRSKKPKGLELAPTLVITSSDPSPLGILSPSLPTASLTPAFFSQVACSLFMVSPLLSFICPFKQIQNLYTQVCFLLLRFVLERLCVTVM
To be noted: protein: recombinant; tags: N-terminal GST; dsDNA, one strand shown. In a few lines:
as §1

Test [7] deals with T4, ETV2 (Homo sapiens, UniProt O00321 1-342).
T4 sequence: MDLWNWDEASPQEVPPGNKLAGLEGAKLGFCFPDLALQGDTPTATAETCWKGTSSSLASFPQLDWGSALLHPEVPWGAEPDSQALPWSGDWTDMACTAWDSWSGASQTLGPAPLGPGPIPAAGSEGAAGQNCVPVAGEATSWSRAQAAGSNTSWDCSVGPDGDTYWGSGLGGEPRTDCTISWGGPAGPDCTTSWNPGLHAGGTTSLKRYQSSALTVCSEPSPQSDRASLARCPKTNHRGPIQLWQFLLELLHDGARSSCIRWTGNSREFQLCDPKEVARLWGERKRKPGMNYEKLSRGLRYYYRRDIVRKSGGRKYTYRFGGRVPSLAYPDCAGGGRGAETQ
To be noted: protein: recombinant; tags: N-terminal GST; dsDNA, one strand shown. In a few lines:
as §1

In test [8] the target is T5, ELF3 (Homo sapiens, UniProt P78545 1-371).
T5 sequence: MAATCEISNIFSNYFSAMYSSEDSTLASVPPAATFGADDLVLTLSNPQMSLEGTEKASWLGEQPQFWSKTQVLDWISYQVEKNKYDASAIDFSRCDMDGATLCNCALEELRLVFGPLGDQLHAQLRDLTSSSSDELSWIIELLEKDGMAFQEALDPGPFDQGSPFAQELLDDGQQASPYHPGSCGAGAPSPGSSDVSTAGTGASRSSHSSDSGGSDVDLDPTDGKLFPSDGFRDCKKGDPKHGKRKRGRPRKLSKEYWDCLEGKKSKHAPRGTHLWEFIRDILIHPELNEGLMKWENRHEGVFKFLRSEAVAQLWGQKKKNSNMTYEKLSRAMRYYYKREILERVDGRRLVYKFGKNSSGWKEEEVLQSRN
To be noted: protein: recombinant; tags: N-terminal GST; dsDNA, one strand shown. In a few lines:
as §1

Test [9] concerns the target CRX (Homo sapiens, UniProt O43186 1-299). To be noted: protein: recombinant; tags: N-terminal GST; dsDNA, one strand shown. In short, it runs like this: as §1
The target in test [10] is ETV1 (Homo sapiens, UniProt P50549 1-477). To be noted: protein: recombinant; tags: N-terminal GST; dsDNA, one strand shown. In a few lines:
as §1

For test [11], the target named is T6, ERF (Homo sapiens, UniProt P50548 1-548).
T6 sequence: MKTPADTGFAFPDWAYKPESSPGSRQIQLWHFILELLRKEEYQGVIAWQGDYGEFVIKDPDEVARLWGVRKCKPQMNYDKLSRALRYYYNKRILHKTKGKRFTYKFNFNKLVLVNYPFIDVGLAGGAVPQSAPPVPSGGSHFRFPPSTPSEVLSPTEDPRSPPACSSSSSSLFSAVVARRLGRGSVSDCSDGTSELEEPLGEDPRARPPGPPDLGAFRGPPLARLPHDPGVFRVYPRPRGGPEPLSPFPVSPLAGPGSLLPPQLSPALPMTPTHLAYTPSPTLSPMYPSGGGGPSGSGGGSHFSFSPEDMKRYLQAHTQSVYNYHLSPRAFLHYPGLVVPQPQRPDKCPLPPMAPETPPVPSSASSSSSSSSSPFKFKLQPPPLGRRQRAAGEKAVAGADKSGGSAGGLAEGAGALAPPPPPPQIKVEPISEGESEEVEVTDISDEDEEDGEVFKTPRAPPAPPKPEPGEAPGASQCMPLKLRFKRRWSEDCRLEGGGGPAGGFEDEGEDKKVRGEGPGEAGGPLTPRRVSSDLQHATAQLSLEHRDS
To be noted: protein: recombinant; tags: N-terminal GST; dsDNA, one strand shown. In short, it runs like this:
as §1

In test [12] the target is T7, ETV3L (Homo sapiens, UniProt Q6ZN32 1-361).
T7 sequence: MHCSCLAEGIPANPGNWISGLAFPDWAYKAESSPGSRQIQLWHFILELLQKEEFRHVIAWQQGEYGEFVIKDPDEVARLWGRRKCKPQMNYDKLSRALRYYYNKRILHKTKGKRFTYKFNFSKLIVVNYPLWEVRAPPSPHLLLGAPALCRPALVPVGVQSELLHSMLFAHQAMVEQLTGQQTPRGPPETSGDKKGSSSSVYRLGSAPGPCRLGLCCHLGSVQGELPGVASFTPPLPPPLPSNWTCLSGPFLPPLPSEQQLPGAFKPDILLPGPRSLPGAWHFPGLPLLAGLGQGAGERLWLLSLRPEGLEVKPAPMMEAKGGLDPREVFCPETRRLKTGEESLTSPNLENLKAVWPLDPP
Particulars: protein: recombinant; tags: N-terminal GST; dsDNA, one strand shown. In short, it runs like this: as §1

Test [13] has as its target T8, ETS2 (Homo sapiens, UniProt P15036 1-469).
T8 sequence: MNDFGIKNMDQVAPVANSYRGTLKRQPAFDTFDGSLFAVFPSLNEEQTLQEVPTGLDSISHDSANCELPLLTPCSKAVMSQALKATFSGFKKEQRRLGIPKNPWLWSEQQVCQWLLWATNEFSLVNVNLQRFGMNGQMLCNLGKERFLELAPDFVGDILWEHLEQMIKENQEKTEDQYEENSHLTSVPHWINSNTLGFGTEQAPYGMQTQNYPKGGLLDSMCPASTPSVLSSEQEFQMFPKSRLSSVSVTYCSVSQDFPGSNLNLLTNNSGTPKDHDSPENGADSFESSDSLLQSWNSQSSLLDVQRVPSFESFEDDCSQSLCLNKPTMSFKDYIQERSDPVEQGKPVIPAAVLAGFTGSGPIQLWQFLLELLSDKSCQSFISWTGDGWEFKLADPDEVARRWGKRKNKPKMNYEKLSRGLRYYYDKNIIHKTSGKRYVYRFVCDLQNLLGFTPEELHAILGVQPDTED
Particulars: protein: recombinant; tags: N-terminal GST; dsDNA, one strand shown. In short, it runs like this:
as §1

Test [14] has as its target T9, SPDEF (Homo sapiens, UniProt O95238 1-335).
T9 sequence: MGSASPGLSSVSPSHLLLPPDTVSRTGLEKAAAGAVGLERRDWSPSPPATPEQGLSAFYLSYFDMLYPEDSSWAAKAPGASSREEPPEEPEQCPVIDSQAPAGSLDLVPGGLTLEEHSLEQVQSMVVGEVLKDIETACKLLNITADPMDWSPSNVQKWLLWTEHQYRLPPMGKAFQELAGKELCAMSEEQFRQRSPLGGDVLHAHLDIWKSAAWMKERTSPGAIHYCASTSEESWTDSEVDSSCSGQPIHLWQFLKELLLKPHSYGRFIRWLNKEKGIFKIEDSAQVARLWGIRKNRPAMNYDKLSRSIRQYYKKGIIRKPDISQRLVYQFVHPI
Particulars: protein: recombinant; tags: N-terminal GST; dsDNA, one strand shown. In short, it runs like this: as §1

The target in test [15] is T10, ETV7 (Homo sapiens, UniProt Q9Y603 1-341).
T10 sequence: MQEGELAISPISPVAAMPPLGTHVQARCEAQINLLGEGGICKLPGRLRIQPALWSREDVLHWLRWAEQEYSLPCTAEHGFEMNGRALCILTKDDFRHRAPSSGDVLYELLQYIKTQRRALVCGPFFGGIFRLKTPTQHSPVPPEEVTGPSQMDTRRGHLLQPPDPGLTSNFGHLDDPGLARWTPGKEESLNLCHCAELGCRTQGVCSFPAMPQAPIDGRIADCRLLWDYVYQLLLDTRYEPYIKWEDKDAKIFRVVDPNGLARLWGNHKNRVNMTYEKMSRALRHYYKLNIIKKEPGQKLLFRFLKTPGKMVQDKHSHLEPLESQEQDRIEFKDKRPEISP
To be noted: protein: recombinant; tags: N-terminal GST; dsDNA, one strand shown. In a few lines: as §1

For test [16], the target named is T11, ELF5 (Homo sapiens, UniProt Q9UKW6-2 1-255).
T11 sequence: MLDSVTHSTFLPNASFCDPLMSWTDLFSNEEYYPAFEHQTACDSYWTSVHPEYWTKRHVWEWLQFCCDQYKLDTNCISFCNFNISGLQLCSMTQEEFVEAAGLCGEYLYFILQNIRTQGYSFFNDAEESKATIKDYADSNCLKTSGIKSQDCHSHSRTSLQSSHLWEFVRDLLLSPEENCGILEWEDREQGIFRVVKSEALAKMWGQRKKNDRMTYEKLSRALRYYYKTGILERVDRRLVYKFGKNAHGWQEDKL
To be noted: protein: recombinant; tags: N-terminal GST; dsDNA, one strand shown. In a few lines:
as §1

Test [17] concerns the target T12, ETV3 (Homo sapiens, UniProt P41162-2 1-143).
T12 sequence: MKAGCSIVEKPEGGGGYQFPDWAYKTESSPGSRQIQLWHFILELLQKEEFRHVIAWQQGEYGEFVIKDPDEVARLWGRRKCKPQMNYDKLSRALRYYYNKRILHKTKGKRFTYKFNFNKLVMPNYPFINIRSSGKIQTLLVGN
Particulars: protein: recombinant; tags: N-terminal GST; dsDNA, one strand shown. In short, it runs like this:
as §1

Test [18] has as its target ETV6 (Homo sapiens, UniProt P41212 1-452). To be noted: protein: recombinant; tags: N-terminal GST; dsDNA, one strand shown. In a few lines: as §1

Chain of CRX (O43186 whole entry): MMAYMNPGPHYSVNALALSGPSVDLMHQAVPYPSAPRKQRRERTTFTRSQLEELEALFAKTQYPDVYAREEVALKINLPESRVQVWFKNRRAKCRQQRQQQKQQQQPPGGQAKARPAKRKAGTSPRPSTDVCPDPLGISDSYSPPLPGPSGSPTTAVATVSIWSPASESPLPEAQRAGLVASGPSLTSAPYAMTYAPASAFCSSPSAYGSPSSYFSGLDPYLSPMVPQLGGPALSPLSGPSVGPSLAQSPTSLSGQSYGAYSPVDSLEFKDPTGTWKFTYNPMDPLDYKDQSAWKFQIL
Chain of ETV5 (P41161 whole entry): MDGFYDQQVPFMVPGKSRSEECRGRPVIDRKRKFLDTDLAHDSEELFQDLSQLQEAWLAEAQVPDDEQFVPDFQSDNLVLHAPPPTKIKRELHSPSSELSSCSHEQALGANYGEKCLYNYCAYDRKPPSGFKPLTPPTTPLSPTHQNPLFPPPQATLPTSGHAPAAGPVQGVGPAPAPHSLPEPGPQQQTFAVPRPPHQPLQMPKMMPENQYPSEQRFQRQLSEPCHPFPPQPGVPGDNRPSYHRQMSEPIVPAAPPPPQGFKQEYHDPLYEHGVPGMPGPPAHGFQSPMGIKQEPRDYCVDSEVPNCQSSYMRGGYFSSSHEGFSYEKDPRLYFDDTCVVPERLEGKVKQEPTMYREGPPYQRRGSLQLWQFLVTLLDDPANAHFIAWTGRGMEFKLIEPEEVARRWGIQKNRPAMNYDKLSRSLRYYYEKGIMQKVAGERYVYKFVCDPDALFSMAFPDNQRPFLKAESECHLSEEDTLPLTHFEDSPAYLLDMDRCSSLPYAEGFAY
Chain of HSF1 (Q00613 whole entry): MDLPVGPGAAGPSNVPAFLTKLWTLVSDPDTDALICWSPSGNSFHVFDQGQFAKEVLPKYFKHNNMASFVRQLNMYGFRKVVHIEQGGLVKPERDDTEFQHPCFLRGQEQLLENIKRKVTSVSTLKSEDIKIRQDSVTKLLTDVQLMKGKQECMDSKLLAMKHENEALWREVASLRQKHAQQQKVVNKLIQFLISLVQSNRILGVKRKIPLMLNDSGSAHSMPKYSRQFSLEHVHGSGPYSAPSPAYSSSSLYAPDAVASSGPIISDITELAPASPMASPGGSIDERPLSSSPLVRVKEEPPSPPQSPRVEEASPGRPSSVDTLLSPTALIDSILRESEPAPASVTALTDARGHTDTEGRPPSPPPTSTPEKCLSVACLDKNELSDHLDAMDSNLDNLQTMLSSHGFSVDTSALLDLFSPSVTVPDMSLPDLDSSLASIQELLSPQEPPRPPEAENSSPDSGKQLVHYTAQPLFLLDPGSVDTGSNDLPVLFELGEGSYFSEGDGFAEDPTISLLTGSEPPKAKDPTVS
Chain of ETV1 (P50549 whole entry): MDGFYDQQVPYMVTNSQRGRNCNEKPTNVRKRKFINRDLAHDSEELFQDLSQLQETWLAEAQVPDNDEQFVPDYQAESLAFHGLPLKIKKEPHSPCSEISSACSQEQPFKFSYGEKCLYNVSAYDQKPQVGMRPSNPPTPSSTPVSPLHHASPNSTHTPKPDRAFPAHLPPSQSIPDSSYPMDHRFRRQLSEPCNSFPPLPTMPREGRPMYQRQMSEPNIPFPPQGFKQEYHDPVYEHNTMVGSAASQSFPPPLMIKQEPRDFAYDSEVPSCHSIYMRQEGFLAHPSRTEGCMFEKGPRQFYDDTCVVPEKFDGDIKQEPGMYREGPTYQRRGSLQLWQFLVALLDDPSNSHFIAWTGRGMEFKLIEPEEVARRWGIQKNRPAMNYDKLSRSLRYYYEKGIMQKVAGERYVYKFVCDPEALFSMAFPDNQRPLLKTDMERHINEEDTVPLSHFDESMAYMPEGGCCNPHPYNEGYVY
Chain of ELF4 (Q99607 whole entry): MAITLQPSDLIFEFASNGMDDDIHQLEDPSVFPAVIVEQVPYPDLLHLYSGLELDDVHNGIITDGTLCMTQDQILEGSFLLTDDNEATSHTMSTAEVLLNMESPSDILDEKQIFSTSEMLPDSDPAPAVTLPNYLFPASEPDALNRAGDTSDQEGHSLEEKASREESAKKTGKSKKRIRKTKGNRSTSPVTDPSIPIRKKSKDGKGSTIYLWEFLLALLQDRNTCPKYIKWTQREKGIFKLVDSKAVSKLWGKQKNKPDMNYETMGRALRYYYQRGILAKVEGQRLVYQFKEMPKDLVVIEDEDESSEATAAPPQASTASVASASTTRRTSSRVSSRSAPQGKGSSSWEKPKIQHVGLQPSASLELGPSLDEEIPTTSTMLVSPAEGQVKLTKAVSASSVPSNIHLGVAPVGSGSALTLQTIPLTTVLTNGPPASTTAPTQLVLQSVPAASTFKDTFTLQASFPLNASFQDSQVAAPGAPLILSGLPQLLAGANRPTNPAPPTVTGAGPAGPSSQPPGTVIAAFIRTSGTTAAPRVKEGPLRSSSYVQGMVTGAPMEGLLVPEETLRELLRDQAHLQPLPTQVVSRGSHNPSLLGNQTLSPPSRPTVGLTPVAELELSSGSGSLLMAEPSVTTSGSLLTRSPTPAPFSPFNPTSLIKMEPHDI
Chain of ETV6 (P41212 whole entry): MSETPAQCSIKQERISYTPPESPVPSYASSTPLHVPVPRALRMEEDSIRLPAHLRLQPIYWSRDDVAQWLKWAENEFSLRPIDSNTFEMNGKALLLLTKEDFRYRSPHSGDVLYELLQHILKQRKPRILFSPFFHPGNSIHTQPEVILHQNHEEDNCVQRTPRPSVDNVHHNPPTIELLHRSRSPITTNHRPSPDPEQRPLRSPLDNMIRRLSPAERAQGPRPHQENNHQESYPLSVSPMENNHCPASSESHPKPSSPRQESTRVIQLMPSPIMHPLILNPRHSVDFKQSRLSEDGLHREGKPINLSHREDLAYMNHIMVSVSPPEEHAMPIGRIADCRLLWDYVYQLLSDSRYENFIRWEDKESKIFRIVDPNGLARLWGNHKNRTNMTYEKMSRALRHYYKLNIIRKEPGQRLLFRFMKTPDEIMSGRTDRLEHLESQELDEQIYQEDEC

On to CGTATA, for which the binding signal was 1.04 fold enrichment (6-mer frequency, TF over GST control) in test [1]; 1.15 fold enrichment (6-mer frequency, TF over GST control) in test [2]; 1.03 fold enrichment (6-mer frequency, TF over GST control) in test [3]; 1.19 fold enrichment (6-mer frequency, TF over GST control) in test [4]; 1.13 fold enrichment (6-mer frequency, TF over GST control) in [5]; 1.07 fold enrichment (6-mer frequency, TF over GST control) in test [6]. Moreover, the binding signal in test [7] is 1.12 fold enrichment (6-mer frequency, TF over GST control); in [8], 1.24 fold enrichment (6-mer frequency, TF over GST control); in [9], 1.07 fold enrichment (6-mer frequency, TF over GST control); in [10] it was 1.19 fold enrichment (6-mer frequency, TF over GST control); in test [11], 1.13 fold enrichment (6-mer frequency, TF over GST control); in test [12] it was 1.1 fold enrichment (6-mer frequency, TF over GST control). Moreover, the binding signal in test [13] is 1.11 fold enrichment (6-mer frequency, TF over GST control); in [14], 1.21 fold enrichment (6-mer frequency, TF over GST control); in test [15] it was 1.15 fold enrichment (6-mer frequency, TF over GST control); in [16], 1.16 fold enrichment (6-mer frequency, TF over GST control); in test [17], 1.18 fold enrichment (6-mer frequency, TF over GST control); in test [18], 1.08 fold enrichment (6-mer frequency, TF over GST control).
